Experimental findings from PubChem BioAssay AID602144 (Vanderbilt Specialized Chemistry Center, 2011) are described below.

Structures are written as SMILES. Active and inactive are the calls of the source. Rule as the data show it: active = remaining activity below about 50%; inactive = the rest.

The target in the assay is Phospholipase D1 (Homo sapiens) (UniProt Q13393). Nature of the assay: PLD1 inhibitors in cells, Calu-1 cells, single concentration (AID 602144).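 Also: tested at 200 nM.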 The conditions noted are these: cellular PLD1 activity, hits give low values.
Sequence of Phospholipase D1 (Homo sapiens) (Q13393 whole entry, looked up): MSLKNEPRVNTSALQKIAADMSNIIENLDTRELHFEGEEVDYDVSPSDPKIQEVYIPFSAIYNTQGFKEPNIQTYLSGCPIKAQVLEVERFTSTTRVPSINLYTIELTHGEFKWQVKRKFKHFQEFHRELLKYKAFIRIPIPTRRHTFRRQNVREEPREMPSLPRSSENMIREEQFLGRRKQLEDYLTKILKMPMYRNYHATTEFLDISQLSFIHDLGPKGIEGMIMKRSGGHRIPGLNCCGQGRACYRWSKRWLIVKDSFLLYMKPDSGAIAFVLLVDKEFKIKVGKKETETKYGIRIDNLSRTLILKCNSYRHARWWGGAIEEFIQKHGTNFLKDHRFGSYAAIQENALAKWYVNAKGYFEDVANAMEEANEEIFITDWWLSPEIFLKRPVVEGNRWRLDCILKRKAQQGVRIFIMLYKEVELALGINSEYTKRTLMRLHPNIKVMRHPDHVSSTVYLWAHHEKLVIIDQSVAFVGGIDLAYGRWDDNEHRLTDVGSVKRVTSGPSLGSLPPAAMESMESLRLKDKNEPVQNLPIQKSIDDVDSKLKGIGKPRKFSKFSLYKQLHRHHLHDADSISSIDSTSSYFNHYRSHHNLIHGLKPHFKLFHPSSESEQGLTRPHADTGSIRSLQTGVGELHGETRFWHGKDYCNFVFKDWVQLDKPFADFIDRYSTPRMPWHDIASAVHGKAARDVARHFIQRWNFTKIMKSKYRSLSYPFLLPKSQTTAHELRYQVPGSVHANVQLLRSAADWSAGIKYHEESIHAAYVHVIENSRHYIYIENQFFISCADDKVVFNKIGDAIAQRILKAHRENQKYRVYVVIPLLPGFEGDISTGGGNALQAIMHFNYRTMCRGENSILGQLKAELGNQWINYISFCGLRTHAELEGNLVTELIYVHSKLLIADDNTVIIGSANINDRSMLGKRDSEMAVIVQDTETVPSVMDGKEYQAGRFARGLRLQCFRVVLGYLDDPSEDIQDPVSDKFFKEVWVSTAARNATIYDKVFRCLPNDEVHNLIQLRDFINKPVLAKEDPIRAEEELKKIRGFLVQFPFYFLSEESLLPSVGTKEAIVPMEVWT
Sequence of Phospholipase D1 (Homo sapiens) (Q13393 whole entry, looked up): as above
What is called remaining activity is the signal under treatment as a percentage of the control signal. Turning to `O=C(NCCN1CCC2(CC1)C(=O)NCN2c1cccc(F)c1)c1ccc(OC(F)(F)F)cc1`, the remaining activity is 96.9% (inactive).
With `O=C(NCCN1CCC2(CC1)C(=O)NCN2c1cccc(F)c1)c1cccc(F)c1` the figure was 100% (inactive); with `O=C(NCCN1CCC2(CC1)C(=O)NCN2c1cccc(F)c1)c1ccc2c(c1)C(=O)OC2=O`, 102% (inactive); with `Cc1cccc(C(=O)NCCN2CCC3(CC2)C(=O)NCN3c2ccccc2)n1`, 123% (inactive).
With `O=C(NCCN1CCC2(CC1)C(=O)NCN2c1ccccc1)C1C[C@H]1c1ccccc1` (stereo not given in full) the figure was 138% (inactive); with `O=C(NCCN1CCC2(CC1)C(=O)NCN2c1ccccc1)c1ccc(F)cc1O`, 107% (inactive); with `O=C(Cc1cccs1)NCCN1CCC2(CC1)C(=O)NCN2c1cccc(F)c1`, 89.8% (inactive).
Then `O=C1NCN(c2ccccc2)C12CCN(CCN1CCCC1)CC2`, with 116% (inactive); and `C[C@@H](CN1CCC2(CC1)C(=O)NCN2c1ccc(F)c(F)c1)NC(=O)c1ccc(F)cc1`, with 22.8% (active).
For `O=C(NCCCCCCN1CCC2(CC1)C(=O)NCN2c1ccccc1)c1cnc2ccccc2c1`, the remaining activity is 122% (inactive).
On to `O=C(NCCN1CCC2(CC1)C(=O)NCN2c1ccc(F)cc1)c1cnc2ccccc2c1`, for which the remaining activity is 60.5% (inactive).
With `C[C@@H](CN1CCC2(CC1)C(=O)NCN2c1ccc(F)c(F)c1)NC(=O)c1ccc2ccccc2c1` the figure was 25.7% (active); with `C[C@@H](CN1CCC2(CC1)C(=O)NCN2c1ccc(F)c(F)c1)NC(=O)c1cnc2ccccc2c1`, 5.04% (active); with `CCCCOc1ccc(C(=O)NCCN2CCC3(CC2)C(=O)NCN3c2cccc(F)c2)cc1`, 110% (inactive).
With `O=C(NCCN1CCC2(CC1)C(=O)NCN2c1ccccc1)c1ncc[nH]1` the figure was 62.9% (inactive).
With `O=C(Cc1ccccc1Br)NCCN1CCC2(CC1)C(=O)NCN2c1cccc(F)c1` the figure was 100% (inactive); with `O=C(NCCN1CCC2(CC1)C(=O)NCN2c1ccccc1)c1cnc2ccccc2n1`, 96.5% (inactive); with `O=C(N[C@@H](Cc1ccccc1)CN1CCC2(CC1)C(=O)NCN2c1ccccc1)c1ccc(F)c(F)c1`, 75.5% (inactive).
Turning to `CC(C)[C@@H](CN1CCC2(CC1)C(=O)NCN2c1ccccc1)NC(=O)c1ccc(F)cc1`, the remaining activity was 41.3% (active).
Then `Cc1ccc(C(=O)NCCN2CCC3(CC2)C(=O)NCN3c2ccccc2)c(O)c1`, with 89.1% (inactive); and `O=C(CCN1CCC2(CC1)C(=O)NCN2c1ccccc1)Nc1ccc(F)cc1`, with 125% (inactive); and `O=C(CCN1CCC2(CC1)C(=O)NCN2c1ccccc1)Nc1cnc2ccccc2c1`, with 123% (inactive).
Then `O=C(CCN1CCC2(CC1)C(=O)NCN2c1ccccc1)Nc1ccc(Cl)cc1`, with 122% (inactive).
With `O=C(NCCN1CCC2(CC1)C(=O)NCN2c1cccc(F)c1)c1ccc(F)nc1` the figure was 117% (inactive); with `C[C@H](CN1CCC2(CC1)C(=O)NCN2c1ccccc1)NC(=O)c1cc(Br)c(Br)o1`, 71.8% (inactive); with `C[C@@H](CN1CCC2(CC1)C(=O)NCN2c1ccc(F)c(F)c1)NC(=O)c1ccc(Cl)cc1`, 6.51% (active).
Regarding `O=C(c1cnc2ccccc2c1)N1CC(N2CCC3(CC2)C(=O)NCN3c2ccccc2)C1`, the remaining activity is 106% (inactive).
With `O=C(NCCN1CCC2(CC1)C(=O)NCN2c1ccccc1)c1ccc(-c2ccccc2)o1` the figure was 132% (inactive).
Then `O=C(CCN1CCC2(CC1)C(=O)NCN2c1ccccc1)Nc1ccc(F)c(F)c1`, with 125% (inactive); and `O=C(NCCN1CCC2(CC1)C(=O)NCN2c1cccc(F)c1)C1CCCCC1`, with 102% (inactive).
For `O=C(NCCN1CCC2(CC1)C(=O)NCN2c1ccccc1)c1cccc(F)n1`, the remaining activity was 138% (inactive).
With `O=C(NCCN1CCC2(CC1)C(=O)NCN2c1ccccc1)c1cc(Br)c(Br)o1` the figure was 66.9% (inactive); with `O=C(NCCN1CCC2(CC1)C(=O)NCN2c1ccccc1)c1ccc2cc(F)ccc2c1`, 73.9% (inactive); with `O=C(c1cnc2ccccc2c1)N1CC(N2CCC(n3c(=O)[nH]c4ccccc43)CC2)C1`, 119% (inactive).
`O=C(NCCN1CCC2(CC1)C(=O)NCN2c1ccc(Cl)cc1)c1ccc2ccccc2c1`: the remaining activity is 103% (inactive).
